Test results: PubChem BioAssay AID743286 (National Center for Advancing Translational Sciences (NCATS), 2014)
Screen size: about 1,100 compounds; about 340 (31%) were called active. Not shown: some 40% with an inconclusive outcome. These entries were drawn from the full list. Values without a mark were called inactive. Calls follow the shape of the dose curve; as a rule, active = well fitted inhibition curve with a large enough effect; inconclusive = small, poorly fitted or top-dose-only effect; inactive = flat fitted curve, though single readings scatter.

target: Phosphatidylinositol 5-phosphate 4-kinase type-2 alpha (Homo sapiens) (UniProt P48426); assay: qHTS for Inhibitors of PI5P4K: Confirmation in Primary Assay; settings: PI5P4Kalpha enzyme, ADP-Glo luminescence, 60 min; series mostly up to 76.9 µM; activity change, negative = inhibition: at the top concentration; also: nearly all actives have a fitted effect of over 65% in size
Description: In addition to finding PI5P, we discovered the type II phosphatidylinositol 5-phosphate 4-kinase (PI5P4K) family (alpha, beta, gamma isoforms) that catalyze the conversion of PI5P to PI(4,5)P2. Alternatively, PI(4,5)P2 can also be synthesized through phosphatidylinositol-4-phosphate (PI4P) by the type I phosphatidylinositol 4-phosphate 5-kinases (PI4P5K). These PI5P4K enzymes therefore represent one way by which cells can regulate endogenous PI5P levels and play important roles in insulin signaling and in stress responses. […] A qHTS PI5P4K-alpha ADP-Glo assay was developed to identify specific modulators of human PI5P4K, phosphatidylinositol-5-phosphate 4-kinase (Type II PIPK). This assay was screened against the MLSMR containing ~400,000 small molecules (PubChem AID 652105). To confirm that the hits were not interacting with the detection enzyme system, a 1536-well counterscreen against the ADP-Glo kit (Promega) was utilized, as described in Davis et al., 2013 [1]. Davis et al., PLoS One. 2013;8(1):e54127. NIH Chemical Genomics Center [NCGC] NIH Molecular Libraries Probe Centers Network [MLPCN] MLPCN Grant: MH096575 Assay Submitter (PI): Atsuo Sasaki, Beth Israel Deaconess Medical Center
2 microL of PI5P4Kalpha/substrate buffer (columns 1-2, 5-48) are dispensed into Greiner white solid bottom 1536-well assay plates; column 3 receives only PI5P4Kalpha buffer as 0x substrate controls; column 4 receives only substrate buffer as 0x PI5P4Kalpha controls. Final assay buffer consists of 0.038 M HEPES pH 7.4, 0.28 mM EGTA, 0.1% CHAPS, and 5% DMSO (final concentration). Compounds are then transferred via Kalypsys pin tool equipped with 1536-pin array (10 nL slotted pins, V&P Scientific, San Diego, CA). Following addition of compound, 1 microL of ATP (5 microM final concentration, all columns) is added to initiate the reaction. ATP is diluted in an assay buffer consisting of 0.02 M HEPES pH 7.4, 60 mM MgCl2, 15 microM ATP, and 0.1% CHAPS. The plates are then incubated at room temperature for 60 minutes. ADP-Glo reagent 1 is added (2 microL) and plates incubated for 45 minutes, before ADP-Glo reagent 2 (4 microL) is added and plates incubated for 30 minutes. They are then transferred to a ViewLux high-throughput CCD imager (PerkinElmer) wherein single end-point measurements of luminescence are acquired using a clear filter.
% is scaled to controls: 0 for no effect and ±100 for the full control effect; potency is read from the fitted curve at half-maximal effect.

Sequence of Phosphatidylinositol 5-phosphate 4-kinase type-2 alpha (Homo sapiens) (P48426 whole entry, looked up, canonical isoform): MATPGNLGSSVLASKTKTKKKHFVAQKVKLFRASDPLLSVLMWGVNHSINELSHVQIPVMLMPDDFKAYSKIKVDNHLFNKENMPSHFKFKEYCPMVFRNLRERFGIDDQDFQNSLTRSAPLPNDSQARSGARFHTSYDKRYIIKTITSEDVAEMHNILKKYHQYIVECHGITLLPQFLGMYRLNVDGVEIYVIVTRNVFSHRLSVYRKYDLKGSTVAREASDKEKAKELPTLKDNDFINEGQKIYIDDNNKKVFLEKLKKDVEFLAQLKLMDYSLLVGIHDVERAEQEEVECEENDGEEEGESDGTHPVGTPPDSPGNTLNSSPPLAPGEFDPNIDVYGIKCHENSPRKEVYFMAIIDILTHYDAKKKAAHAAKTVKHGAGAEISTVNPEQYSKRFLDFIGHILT

Row | Structure (SMILES) | Potency | activity change, negative = inhibition
1 | COc1ccc(C(=O)C2CCCN(Cc3ccon3)C2)c(OC)c1 (stereo not given) | – | -2.13%
2 | N#CC1c2ccccc2-n2nncc2CN1Cc1cc(Cl)cc(Cl)c1 (stereo not given) | – | -12.5%
3 | CC(C)NCC(O)c1ccc(C2CCCC2)cc1 (stereo not given) | – | -0.799%
4 | CCC(=O)Oc1ccc(C(=O)Nc2cccc(C(=O)c3ccccc3)c2)cc1 | 8.91 µM (active) | –
5 | COC(=O)C1=C(c2ccc(F)cc2F)C[C@@H]2CC[C@H]1N2C(=O)NC1Cc2ccccc2C1 | – | -0.214%
